Data on 13 molecules can be found in PubChem BioAssay.

For part of these data: Results with a measured potency or affinity are listed apart. Calls of active or inactive are those of the source.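 The calls were made as follows, unless noted: active = at least 20% inhibition of 6-phosphogluconate dehydrogenase activity; inactive = the rest.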

For orientation: inhibition means the relative decrease from the control value, in per cent. The term viability denotes a read-out of living cells in per cent, often relative to untreated cells.

Experiment [1] in a line: blockers of polyQ-driven CASP3 activation – cell-based (AID 1583). The conditions noted are these: polyglutamine-induced caspase-3 activation, cell assay; stronger effect = higher value;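 tested at 10 µM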.
The nature of experiment [2]: yeast 75Q aggregation reduction – 75Q-TubU reporter (AID 1593). The conditions noted are these: Yeast 75Q polyglutamine aggregation reporter.
A short description of experiment [3]: restoration of touch response, mutant HTT neurons – whole organism, C. elegans mechanosensory neurons, N-terminal huntingtin (AID 1599). The conditions noted are these: C. elegans polyQ-huntingtin mechanosensory neurons, stronger effect = higher value.
Experiment [4] is described as follows: blockers of cytochrome c efflux from mitochondria – biochemical, purified mitochondria (AID 1603).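 Also: mouse liver mitochondria challenged with calcium chloride; signal normalized to the plate average as 100%.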 The conditions noted are these: stronger effect = lower value.
Experiment [5] can be described thus: polyglutamine aggregate formation blockers (AID 1604). The conditions noted are these: polyglutamine-induced protein aggregation inhibition assay; stronger effect = higher value; tested at 2.5 µM.
Experiment [6] can be described thus: glutamate transport activators, MN-1 cells, MN-1 cell line (AID 1612).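 Also: tested at 1 µM final; 0% = mean of DMSO vehicle wells on each plate; positive means more glutamate uptake than control and negative means less.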 The conditions noted are these: MN-1 motor neuron cells, stronger effect = higher value.
A short description of experiment [7]: GFP-Q80 aggregate reduction, neuronal-like cells, cell-based, NGF-treated PC12, GFPQ80 (AID 1614).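 Also: lower means fewer inclusions and 0 means no inclusions at all.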 The conditions noted are these: PC12 NGF-treated GFP-polyQ80 inclusion reduction.
Experiment [8] in a line: 75Q-TubH aggregate inhibition, S. cerevisiae, yeast (AID 1616). The conditions noted are these: S. cerevisiae 75Q-TubH polyglutamine aggregation suppression; stronger effect = higher value.
Experiment [9] is described as follows: P. berghei load reduction in hepatocytes – cell-based, HepG2, luciferase luminescence, HepG2 viability, primary screen (AID 624349; in the data active = parasite load remaining mostly below about 12%, no sharp cut-off; inactive = mostly above about 10%;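 also: 100% = mean of DMSO negative control wells on the same plate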). The conditions noted are these: P. berghei liver stage in HepG2, luciferase luminescence, concentration not given here; parasite load remaining: stronger effect = lower value; viability: measured here: HepG2 viability without parasites.
Experiment [10] has as its target 6-phosphogluconate dehydrogenase, decarboxylating (Homo sapiens) (UniProt P52209). Nature of the experiment: inhibition of human phosphogluconate dehydrogenase – biochemical, recombinant enzyme, NADPH absorbance, primary screen (AID 1159550). The conditions noted are these: recombinant 6PGD, NADPH absorbance 341 nm; at 10 µM; stronger effect = higher value.
The target in experiment [11] is Mitogen-activated protein kinase 7 (Homo sapiens) (UniProt Q13164). Nature of the experiment: Gal4-ERK5 driven luciferase induction – cell-based, HTS, primary screen (AID 1508626;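 active = luciferase signal above three times the same-plate solvent-only control wells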;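 also: luciferase driven by Gal4-ERK5 fusion binding five Gal4 sites before minimal TATA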). The conditions noted are these: HeLa Gal4-ERK5 transactivation, 18 h, at 5 µM, stronger effect = higher value.
Sequence of Mitogen-activated protein kinase 7 (Homo sapiens) (Q13164 whole entry, looked up, the tested form may be a part): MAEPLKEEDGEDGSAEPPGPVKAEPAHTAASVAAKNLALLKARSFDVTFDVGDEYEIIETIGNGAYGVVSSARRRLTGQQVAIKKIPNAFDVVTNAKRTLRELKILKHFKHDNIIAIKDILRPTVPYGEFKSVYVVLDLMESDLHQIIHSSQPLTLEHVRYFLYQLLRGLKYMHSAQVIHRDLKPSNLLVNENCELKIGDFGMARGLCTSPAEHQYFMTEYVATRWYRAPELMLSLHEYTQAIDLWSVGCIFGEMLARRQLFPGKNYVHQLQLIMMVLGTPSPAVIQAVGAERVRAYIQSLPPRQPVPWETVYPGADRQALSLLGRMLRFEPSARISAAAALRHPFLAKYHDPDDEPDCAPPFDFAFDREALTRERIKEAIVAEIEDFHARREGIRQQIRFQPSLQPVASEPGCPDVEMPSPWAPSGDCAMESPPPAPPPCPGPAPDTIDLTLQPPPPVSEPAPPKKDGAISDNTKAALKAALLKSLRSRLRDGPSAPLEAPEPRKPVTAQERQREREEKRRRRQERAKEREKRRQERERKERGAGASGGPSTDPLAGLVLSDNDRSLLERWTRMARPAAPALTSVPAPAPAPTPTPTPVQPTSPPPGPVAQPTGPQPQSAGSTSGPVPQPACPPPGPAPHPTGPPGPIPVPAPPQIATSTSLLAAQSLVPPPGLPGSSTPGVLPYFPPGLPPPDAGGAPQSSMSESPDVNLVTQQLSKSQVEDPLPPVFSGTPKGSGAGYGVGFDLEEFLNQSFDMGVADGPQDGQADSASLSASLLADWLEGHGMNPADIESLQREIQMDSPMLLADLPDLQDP
Experiment [12] is described as follows: signal quenchers or enhancers, Cy5 substrate/SSB – biochemical, NIH Clinical Collection, E. coli SSB, artefact control for HCV NS3 helicase inhibitor project (AID 743268; call rule not given here). The conditions noted are these: Cy5-oligo bound E. coli SSB, fluorescence interference.
The test system of experiment [13] is Hepatitis C virus NS3 helicase. Nature of the experiment: blockers of NS3h binding to DNA – biochemical, fluorescence polarization, NIH Clinical Collection, primary screen (AID 743270; call rule not given here). The conditions noted are these: NS3 helicase binding to Cy5-dT15 DNA, stronger effect = higher value, concentration not given here. (Fluorescence polarisation rises when a labelled molecule tumbles more slowly, as on binding a larger partner.)

The target of experiment [14] is Single-stranded DNA-binding protein (Escherichia coli (strain K12)) (UniProt P0AGE0). Nature of the experiment: SSB-ssDNA binding inhibitors – biochemical, fluorescence polarization, NIH Clinical Collection, counter-screen for HCV NS3 helicase inhibitor project (AID 743271; in the data active = inhibition above about 28%). The conditions noted are these: E. coli SSB-DNA binding, stronger effect = higher value, concentration not given here.

A short description of experiment [15]: compounds distorting NS3 helicase fluorescence signal – biochemical, NIH Clinical Collection, artefact control for HCV NS3 helicase inhibitor project (AID 743272; call rule not given here;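 also: HCV NS3 helicase with a Cy5 labelled single stranded DNA probe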). The conditions noted are these: fluorescence interference counterscreen, HCV NS3 helicase assay; stronger effect = lower value. In general terms: The purpose of a counterscreen is to sort out artefacts and off-target activity.

Sequence of 6-phosphogluconate dehydrogenase, decarboxylating (Homo sapiens) (P52209 whole entry, looked up, the tested form may be a part): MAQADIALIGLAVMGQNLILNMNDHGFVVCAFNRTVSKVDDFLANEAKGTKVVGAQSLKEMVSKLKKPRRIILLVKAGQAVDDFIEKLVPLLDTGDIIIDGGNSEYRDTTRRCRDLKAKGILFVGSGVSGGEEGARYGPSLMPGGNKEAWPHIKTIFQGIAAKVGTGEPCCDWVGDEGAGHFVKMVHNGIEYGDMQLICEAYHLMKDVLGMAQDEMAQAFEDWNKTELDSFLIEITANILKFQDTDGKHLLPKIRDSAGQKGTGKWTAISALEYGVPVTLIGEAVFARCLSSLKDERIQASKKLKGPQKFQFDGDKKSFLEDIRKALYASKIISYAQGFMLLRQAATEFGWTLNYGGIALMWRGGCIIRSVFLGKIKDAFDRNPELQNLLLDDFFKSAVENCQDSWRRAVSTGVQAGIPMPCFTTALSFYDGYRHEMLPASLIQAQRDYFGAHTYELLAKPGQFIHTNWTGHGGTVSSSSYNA

For `NC(=O)c1ccc[n+]([C@@H]2O[C@H](COP(=O)([O-])OP(=O)(O)OC[C@H]3O[C@@H](n4cnc5c(N)ncnc54)[C@H](OP(=O)(O)O)[C@@H]3O)[C@@H](O)[C@H]2O)c1`, the inhibition in [1] stood at 19.9%. In experiment [2], this molecule yielded a score of 1.08. Besides, the rescue above control in experiment [3] was found to be 9.74. In addition, the cytochrome c release ratio in [4] is 0.78. Moreover, in experiment [5], the inhibition of aggregation is -21.6%. Besides, the glutamate uptake change in [6] was found to be 16.5%. In [7], the inclusion score turned out to be 2. For the same molecule, the aggregation suppression score in experiment [8] came out at 0.975. Moreover, in experiment [9], the parasite load remaining was 169% (inactive) and the viability came to 83.2%. Besides, the inhibition in experiment [10] is 16.2% (inactive). Besides, the luciferase signal in experiment [11] is 32 AU (inactive).

Consider `CC12CCC3c4ccc(OCc5ccccc5)cc4CCC3C1C[C@@H](O)[C@@H]2O` (stereo partly specified), for which the inhibition was -24.8% in [1] and -6.08% (inactive) in experiment [10]. The molecule also had a score in experiment [2] of -1.62. The molecule further returned a rescue above control in [3] of 18.3. Besides, the cytochrome c release ratio in experiment [4] stood at 1.14. The inhibition of aggregation in experiment [5] amounted to 88.8%. For the same molecule, the glutamate uptake change in [6] is -1.58%. This molecule gave an aggregation suppression score in experiment [8] of -0.303.

For the molecule `CCOC(=O)CCCCCCCCCCCCC1C=CCC1` (stereo unspecified), the inhibition was -0.73% in [1] and 2.03% (inactive) in experiment [10]. Moreover, the score in [2] is -0.7. Also, the rescue above control in experiment [3] is -1.18. Further, the cytochrome c release ratio in experiment [4] was 1.01. Further, the inhibition of aggregation in experiment [5] is 55.1%. Moreover, in experiment [6], the glutamate uptake change was -2.82%. Further, the inclusion score in experiment [7] came out at 2. Further, the aggregation suppression score in experiment [8] was determined as 0.251. The luciferase signal in [11] is 116 AU (inactive).

For the molecule `CSCCC(NC=O)C(=O)NC(C)C(=O)O` (stereo unspecified), the inhibition is 3.66% in [1] and 11.9% (inactive) in [10]. The same molecule displayed a score in experiment [2] of 1.03. The molecule also had a rescue above control in experiment [3] of 3.86. For the same molecule, the cytochrome c release ratio in experiment [4] came out at 1.14. The inhibition of aggregation in experiment [5] was determined as 81.6%. In addition, in [6], the glutamate uptake change was 9.47%. For the same molecule, the inclusion score in experiment [7] was 2. In addition, the aggregation suppression score in experiment [8] is 1.3.

Regarding `CC(C)c1c(O)ccc2c1CC[C@H]1C(C)(C)CCC[C@]21C`, in experiment [10], the inhibition was -7.32% (inactive). Further, the luciferase signal in experiment [11] was 20 AU (inactive).

Turning to `COc1cc(O)c2c(=O)c(O)c(-c3ccc(O)c(O)c3)oc2c1`, the inhibition in experiment [10] is 4.95% (inactive). The luciferase signal in experiment [11] was 144 AU (inactive).

Turning to `O=C(CCCCCCCCCCCCC1CCCC1)Nc1ccc(S(=O)(=O)c2ccc(NC(=O)CCCCCCCCCCCCC3CCCC3)cc2)cc1`, in [9], the parasite load remaining was 65.7% (inactive) and the viability was determined as 90.8%. Also, the inhibition in experiment [10] is 6.93% (inactive). In addition, the luciferase signal in [11] was 32 AU (inactive).

`CC(=O)N[C@@H](CCC(=O)O)C(=O)O`: the inhibition in experiment [1] was found to be 24.8%. In [2], this molecule returned a score of 1.29. The molecule further registered a rescue above control in experiment [3] of 9.63. In experiment [4], the cytochrome c release ratio is 1.22. Also, in experiment [5], the inhibition of aggregation was determined as 74.1%. Moreover, the glutamate uptake change in experiment [6] is -6.23%. The inclusion score in experiment [7] turned out to be 2. Besides, the aggregation suppression score in experiment [8] worked out at 1.35. Moreover, in experiment [9], the parasite load remaining was 196% (inactive) and the viability amounted to 71.4%. The inhibition in experiment [10] was 13.8% (inactive).

As to `CSCCC(N)C(=O)NC(CC(C)C)C(=O)NC(Cc1ccccc1)C(=O)O` (stereo unspecified), the inhibition in [1] was 18.9%; in experiment [10], 9.25% (inactive). Further, the score in experiment [2] is 1.68. The molecule further came in with a rescue above control in experiment [3] of 2.33. Besides, the cytochrome c release ratio in [4] worked out at 0.77. The inhibition of aggregation in [5] amounted to 67.8%. For the same molecule, the glutamate uptake change in experiment [6] was 4.95%. Also, in experiment [7], the inclusion score was found to be 2. This molecule gave an aggregation suppression score in experiment [8] of 1.32.

Consider `COC(=O)[C@H]1[C@H]2C[C@H]3c4[nH]c5cc(OC)ccc5c4CCN3C[C@H]2C[C@@H](OC(=O)c2cc(OC)c(OC)c(OC)c2)[C@@H]1OC`, for which the inhibition in experiment [1] is -6.47%; in experiment [10] it was 0.174% (inactive). Also, the score in experiment [2] was 1.04. Moreover, the rescue above control in experiment [3] was -3.75. Moreover, the cytochrome c release ratio in experiment [4] was found to be 1.13. For the same molecule, in experiment [5], the inhibition of aggregation came to 26.7%. Besides, the glutamate uptake change in experiment [6] came out at 8.81%. Besides, the inclusion score in experiment [7] was determined as 2.5. Also, the aggregation suppression score in experiment [8] came out at 0.976. Further, the luciferase signal in experiment [11] is 92 AU (inactive).

As to `CC(N)C(=O)NC(Cc1ccccc1)C(=O)O` (stereo unspecified), the inhibition in experiment [1] was 17.1%; in experiment [10], 16.4% (inactive). The molecule further yielded a score in [2] of 1.2. The molecule also yielded a rescue above control in [3] of 1.23. The cytochrome c release ratio in experiment [4] stood at 1.13. Besides, the inhibition of aggregation in [5] is 77.8%. In experiment [6], the glutamate uptake change turned out to be 2.41%. Moreover, the inclusion score in [7] was found to be 2. Besides, the aggregation suppression score in experiment [8] was 1.4.

On to `CC=C1[C@H]2C=C(C)C[C@]1(N)c1ccc(=O)[nH]c1C2`, for which the parasite load remaining in experiment [9] was 62.9% (inactive). Also, the viability in experiment [9] is 72.6%. For the same molecule, the fluorescence ratio in [12] was 0.99 (inactive); in experiment [15] it was 0.96 (inactive). The inhibition in experiment [13] was -2.84% (inactive); in [14] it was -1.97% (inactive); in experiment [10] it was -0.222% (inactive). In addition, in experiment [11], the luciferase signal was 44 AU (inactive).

Take `OC[C@@H](O)[C@@H](O)C(O)[C@H](O)[C@@H](O)CO` (stereo partly specified): the inhibition in experiment [10] was -5.44% (inactive). In experiment [11], the luciferase signal was 56 AU (inactive).
